# Values without a mark were called inactive. Inconclusive results are not listed. Entries that show only a call come without a potency. Activity calls are given as the source filed them. Unless noted, the call rests on the fitted dose curve; in most records, active means well fitted curve in the direction sought with a large enough effect in the repeat runs; inconclusive means weak or mixed curves; inactive means no such curve, though single readings can be large; an effect the other way counts as inactive or inconclusive.
# Tests used:
# [1] = qHTS assay to identify small molecule agonists of the TGF-beta/Smad signaling pathway - cell viability counter screen (AID 1346829); further: top concentration of the series differs between compounds; nearly all actives have a fitted effect of over 45% in size
# In short: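 Same-well cytotoxicity: CellTiter-Glo added after the 2 hr room-temperature beta-lactamase substrate step, luminescence measured 30 min later; cells had 5 hr of compound at 37 C.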
# [2] = qHTS assay to identify small molecule agonists of the TGF-beta/Smad signaling pathway (AID 1346859; active means well fitted activation curve with a large enough effect in the signal ratio in the repeat runs, not every such curve was filed as active; the % refers to the signal ratio; further: series mostly up to about 77 µM)
# In short: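 Each well held 4,000 SBE-bla HEK 293T cells incubated overnight before compound addition; 5 hr later the cleavable FRET substrate went on for 2 hr at room temperature, and fluorescence was read at two emissions.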
# [3] = Human pregnane X receptor (PXR) small molecule agonists, qHTS cell viability counter screen (AID 1346977); further: nearly all actives have a fitted effect of over 50% in size
# In short: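 Tox21 qHTS format; PXR-Luc HepG2, 2,000/well, charcoal-stripped FBS 5%. Cpd exposure 24hr. Read: CellTiter-Fluor fluorescence, multiplexed with luciferase.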
# [4] = Caspase-3/7 induction in HepG2 cells by small molecules, qHTS assay (AID 1346978); further: nearly all actives have a fitted effect of over 15% in size
# In short: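 Wild-type HepG2 cells, 2,000/well, settled 5 hr at 37 C and 5% CO2, then compound-treated for 17 hr; caspase-3/7 activity read by luminescent Caspase-Glo 3/7 after 30 min at room temperature.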
# [5] = Caspase-3/7 induction in CHO-K1 cells by small molecules, qHTS assay (AID 1346980); further: nearly all actives have a fitted effect of over 15% in size
# In short: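 Wild-type CHO-K1 cells exposed to compounds for 17hr at 37 C, 5% CO2. Caspase-3/7 activity then measured by Caspase-Glo 3/7 luminescence after 30min at room temperature.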
# [6] = Caspase-3/7 induction in HepG2 cells by small molecules, qHTS cell viability counter screen (AID 1346981); further: series mostly up to about 92 µM; nearly all actives have a fitted effect of over 30% in size
# In short: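 Multiplexed with the caspase-3/7 assay: HepG2 cells, 16 hr compound treatment, CellTiter-Fluor viability detection by fluorescence.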
# [7] = target: Nuclear receptor subfamily 1 group I member 2 (Homo sapiens) (UniProt O75469); assay: Human pregnane X receptor (PXR) small molecule agonists, qHTS assay (AID 1346982); further: nearly all actives have a fitted effect of over 35% in size; further: potency means the concentration at half of the fitted maximal effect
# In short: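 We seeded PXR-Luc HepG2 cells in assay medium containing 5% charcoal-stripped FBS, added compounds 5 hr later, incubated 24 hr, and read luminescence with ONE-Glo reagent.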
# [8] = target: Cytochrome P450 2D6 (Homo sapiens) (UniProt P10635); assay: Cytochrome P450 Family 2 Subfamily D Member 6 (CYP2D6) small molecule antagonists: luciferase reporter qHTS assay (AID 1671196); further: nearly all actives have a fitted effect of over 50% in size; further: potency means the concentration at half of the fitted maximal effect
# In short: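 Luminescence (RLU), read 20 min after detection reagent, indicated CYP2D6 conversion of proluciferin to luciferin during a 1 h NADPH-dependent reaction at room temperature.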
# [9] = target: Cytochrome P450 2C19 (Homo sapiens) (UniProt P33261); assay: Cytochrome P450 Family 2 Subfamily C Member 19 (CYP2C19) small molecule antagonists: luciferase reporter qHTS assay (AID 1671197); further: nearly all actives have a fitted effect of over 65% in size; further: potency means the concentration at half of the fitted maximal effect
# In short: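 Quantitative high-throughput screen of the Tox21 library using CYP2C19 with proluciferin substrate. Reaction: NADPH regeneration, 37C, 1 h, after 10 min compound preincubation at room temperature. Readout: luminescence.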
# [10] = target: Cytochrome P450 1A2 (Homo sapiens) (UniProt P05177); assay: Cytochrome P450 Family 1 Subfamily A Member 2 (CYP1A2) small molecule antagonists: luciferase reporter qHTS assay (AID 1671199); further: nearly all actives have a fitted effect of over 50% in size; further: potency means the concentration at half of the fitted maximal effect
# In short: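 CYP1A2 turnover of a luminogenic substrate was quantified after 1 h with NADPH regeneration at room temperature. Furafylline served as positive control.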
# [11] = target: Voltage-gated inwardly rectifying potassium channel KCNH2 (Homo sapiens) (UniProt Q12809); assay: Human Ether-a-go-go-Related Gene (hERG) channel small molecule antagonists: fluorescence cell-based qHTS assay (AID 1671200);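 further: hERG-expressing U2OS cells given a thallium stimulus after FluxOR II dye loading; series mostly up to about 77 µM; nearly all actives have a fitted effect of over 50% in size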
# In short: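 Kinetic two-minute fluorescence traces, sampled at 1 s, were collected following thallium stimulus of U2OS cells (1000 per well) that had been cultured overnight at 37 C and loaded with FluxOR II.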
# [12] = target: Cytochrome P450 3A4 (Homo sapiens) (UniProt P08684); assay: Cytochrome P450 Family 3 Subfamily A Member 4 (CYP3A4) small molecule antagonists: luciferase reporter qHTS assay (AID 1671201); further: nearly all actives have a fitted effect of over 50% in size; further: potency means the concentration at half of the fitted maximal effect
# In short: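 Proluciferin-to-luciferin conversion by CYP3A4, NADPH-regenerated, 1 h RT; luminescence read as RLU. Ketoconazole as control.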
# [13] = Caspase-3/7 induction in CHO-K1 cells by small molecules, qHTS cell viability counter screen (AID 1346979); further: nearly all actives have a fitted effect of over 35% in size
# In short: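 CellTiter-Fluor viability check, qHTS format: wild-type CHO-K1, 16hr compound treatment, 1hr reagent incubation, fluorescence read.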
# [14] = target: Cytochrome P450 2C9 (Homo sapiens) (UniProt P11712); assay: Cytochrome P450 Family 2 Subfamily C Member 9 (CYP2C9) small molecule antagonists: luciferase reporter qHTS assay (AID 1671198)
# In short: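 P450-Glo proluciferin substrate with CYP2C9 enzyme; 10 min RT preincubation, then NADPH regeneration 1 h at 37C; luciferin detection reagent 20 min RT, luminescence in relative luminescence units.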
# [15] = target: Thyrotropin-releasing hormone receptor (Homo sapiens) (UniProt P34981); assay: qHTS assay to identify small molecule antagonists of the thyrotropin-releasing hormone receptor (TRHR) signaling pathway (AID 1346877; active means well fitted inhibition curve with a large enough effect in the repeat runs, not every such curve was filed as active; further: series mostly up to about 51 µM)
# In short: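 Screening used HEK293 cells engineered with TRHR, with a brief 5 min room-temperature compound exposure preceding addition of TRH to 1 nM. The read-out was kinetic calcium-dye fluorescence, concentration-response from 15 doses in triplicate.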
# [16] = target: Thyrotropin-releasing hormone receptor (Homo sapiens) (UniProt P34981); assay: qHTS assay to identify small molecule agonists of the thyrotropin-releasing hormone receptor (TRHR) signaling pathway (AID 1346891; calls by dose curve; further: series mostly up to about 58 µM)
# In short: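 Screening of agonists relied on calcium signalling in HEK293 cells expressing human TRHR: dye loading 2 h at 37 °C preceded compound addition and a 3-min fluorescence time course.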
# [17] = target: Nuclear receptor subfamily 1 group I member 2 (Homo sapiens) (UniProt O75469); assay: CYP3A4 induction through human pregnane X receptor (PXR) by small molecules, qHTS assay (AID 1346984); further: nearly all actives have a fitted effect of over 40% in size
# In short: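 qHTS, concentration-response format: HepG2 DPX-2 line, PXR/CYP3A4-luc. Exposure 24 h, 37C. Substrate Luciferin-IPA 3uM final, 3 h. Detection One-Glo, 30 min RT.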
# [18] = target: Nuclear receptor subfamily 1 group I member 2 (Homo sapiens) (UniProt O75469); assay: Human pregnane X receptor (PXR) activation by small molecules, qHTS assay (AID 1346985); further: nearly all actives have a fitted effect of over 40% in size
# In short: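 DPX-2 cells (HepG2 co-transfected with a PXR response element and a CYP3A4-promoter luciferase construct) were seeded at 2,000 per well, rested 5 hr at 37C, then exposed to DMSO-dissolved compounds for 24 hr. Activation was read as luciferase luminescence.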
# Thyrotropin-releasing hormone receptor (Homo sapiens), sequence (P34981 whole entry, looked up): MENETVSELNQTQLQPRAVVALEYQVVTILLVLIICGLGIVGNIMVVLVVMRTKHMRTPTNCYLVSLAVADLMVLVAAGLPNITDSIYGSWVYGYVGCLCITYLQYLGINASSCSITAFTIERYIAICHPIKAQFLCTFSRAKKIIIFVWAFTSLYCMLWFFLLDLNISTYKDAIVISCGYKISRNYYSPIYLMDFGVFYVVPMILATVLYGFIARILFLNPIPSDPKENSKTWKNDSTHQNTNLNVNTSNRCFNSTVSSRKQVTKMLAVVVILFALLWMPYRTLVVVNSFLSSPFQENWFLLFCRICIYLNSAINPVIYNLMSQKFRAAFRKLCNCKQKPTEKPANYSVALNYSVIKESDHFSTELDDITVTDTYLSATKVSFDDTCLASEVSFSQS
# Nuclear receptor subfamily 1 group I member 2 (Homo sapiens), sequence (O75469 whole entry, looked up): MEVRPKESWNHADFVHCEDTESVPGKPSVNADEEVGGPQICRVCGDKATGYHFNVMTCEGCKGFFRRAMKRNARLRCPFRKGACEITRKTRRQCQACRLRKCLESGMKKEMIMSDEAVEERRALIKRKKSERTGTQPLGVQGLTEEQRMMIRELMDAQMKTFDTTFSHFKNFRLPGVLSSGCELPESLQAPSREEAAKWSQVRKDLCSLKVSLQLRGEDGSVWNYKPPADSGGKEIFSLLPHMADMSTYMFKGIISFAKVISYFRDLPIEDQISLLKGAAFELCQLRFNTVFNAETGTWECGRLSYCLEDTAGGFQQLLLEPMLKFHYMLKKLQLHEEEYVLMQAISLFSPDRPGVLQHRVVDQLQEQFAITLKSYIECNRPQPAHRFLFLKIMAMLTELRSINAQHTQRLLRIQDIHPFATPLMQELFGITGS
# Cytochrome P450 2C9 (Homo sapiens), sequence (P11712 whole entry, looked up): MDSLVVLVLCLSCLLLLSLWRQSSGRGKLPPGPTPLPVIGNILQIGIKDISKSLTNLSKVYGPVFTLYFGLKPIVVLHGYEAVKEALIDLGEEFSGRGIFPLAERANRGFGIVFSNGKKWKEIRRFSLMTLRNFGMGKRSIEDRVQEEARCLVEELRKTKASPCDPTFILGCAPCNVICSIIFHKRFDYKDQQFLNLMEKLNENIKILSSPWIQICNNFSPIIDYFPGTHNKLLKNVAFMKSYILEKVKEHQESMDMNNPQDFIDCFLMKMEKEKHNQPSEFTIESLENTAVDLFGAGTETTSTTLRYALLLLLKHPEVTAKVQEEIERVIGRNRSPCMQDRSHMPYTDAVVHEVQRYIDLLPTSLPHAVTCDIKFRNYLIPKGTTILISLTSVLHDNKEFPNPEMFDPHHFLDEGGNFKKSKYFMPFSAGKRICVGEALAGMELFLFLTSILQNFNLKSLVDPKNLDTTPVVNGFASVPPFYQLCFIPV
# Cytochrome P450 2C19 (Homo sapiens), sequence (P33261 whole entry, looked up): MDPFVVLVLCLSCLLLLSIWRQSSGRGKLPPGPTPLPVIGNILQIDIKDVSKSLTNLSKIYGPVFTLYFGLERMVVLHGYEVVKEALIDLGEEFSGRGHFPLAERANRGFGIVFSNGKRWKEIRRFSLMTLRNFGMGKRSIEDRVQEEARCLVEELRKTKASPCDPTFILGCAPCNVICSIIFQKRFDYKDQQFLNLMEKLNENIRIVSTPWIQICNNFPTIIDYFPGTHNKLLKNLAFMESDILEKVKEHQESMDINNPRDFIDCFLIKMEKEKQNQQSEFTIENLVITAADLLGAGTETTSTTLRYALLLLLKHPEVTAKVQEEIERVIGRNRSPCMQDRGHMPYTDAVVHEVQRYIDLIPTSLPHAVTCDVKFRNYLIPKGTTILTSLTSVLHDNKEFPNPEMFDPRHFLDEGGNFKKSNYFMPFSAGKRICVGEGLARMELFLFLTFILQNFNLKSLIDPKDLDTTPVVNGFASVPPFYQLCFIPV
# Cytochrome P450 1A2 (Homo sapiens), sequence (P05177 whole entry, looked up): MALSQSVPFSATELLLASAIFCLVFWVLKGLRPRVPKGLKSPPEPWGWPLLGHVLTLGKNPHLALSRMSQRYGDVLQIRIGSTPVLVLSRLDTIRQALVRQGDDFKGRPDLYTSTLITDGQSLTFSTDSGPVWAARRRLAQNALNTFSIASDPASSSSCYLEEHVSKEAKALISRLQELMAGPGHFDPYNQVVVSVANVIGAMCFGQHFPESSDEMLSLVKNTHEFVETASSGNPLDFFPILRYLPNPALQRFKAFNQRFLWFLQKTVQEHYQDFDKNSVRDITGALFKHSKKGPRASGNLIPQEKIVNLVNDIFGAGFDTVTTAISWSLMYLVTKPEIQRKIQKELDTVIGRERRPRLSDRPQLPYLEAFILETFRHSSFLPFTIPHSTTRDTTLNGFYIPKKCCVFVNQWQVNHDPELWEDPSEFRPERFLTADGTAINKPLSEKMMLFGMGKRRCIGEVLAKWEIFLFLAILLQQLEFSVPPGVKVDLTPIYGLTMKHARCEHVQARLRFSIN
# Cytochrome P450 2D6 (Homo sapiens), sequence (P10635 whole entry, looked up): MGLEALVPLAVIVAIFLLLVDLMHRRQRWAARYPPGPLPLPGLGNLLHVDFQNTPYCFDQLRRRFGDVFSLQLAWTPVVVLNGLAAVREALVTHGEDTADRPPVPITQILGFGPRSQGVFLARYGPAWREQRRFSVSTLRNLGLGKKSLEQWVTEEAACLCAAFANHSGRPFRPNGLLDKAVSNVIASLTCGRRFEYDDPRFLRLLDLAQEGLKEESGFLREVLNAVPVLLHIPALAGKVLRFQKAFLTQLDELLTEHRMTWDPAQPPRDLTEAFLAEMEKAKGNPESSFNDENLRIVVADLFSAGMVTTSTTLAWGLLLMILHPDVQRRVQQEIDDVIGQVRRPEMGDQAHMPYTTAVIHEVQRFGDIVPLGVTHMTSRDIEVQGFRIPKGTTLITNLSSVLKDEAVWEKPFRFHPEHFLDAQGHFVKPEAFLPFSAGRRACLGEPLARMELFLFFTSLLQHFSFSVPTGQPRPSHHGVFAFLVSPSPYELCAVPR
# Cytochrome P450 3A4 (Homo sapiens), sequence (P08684 whole entry, looked up): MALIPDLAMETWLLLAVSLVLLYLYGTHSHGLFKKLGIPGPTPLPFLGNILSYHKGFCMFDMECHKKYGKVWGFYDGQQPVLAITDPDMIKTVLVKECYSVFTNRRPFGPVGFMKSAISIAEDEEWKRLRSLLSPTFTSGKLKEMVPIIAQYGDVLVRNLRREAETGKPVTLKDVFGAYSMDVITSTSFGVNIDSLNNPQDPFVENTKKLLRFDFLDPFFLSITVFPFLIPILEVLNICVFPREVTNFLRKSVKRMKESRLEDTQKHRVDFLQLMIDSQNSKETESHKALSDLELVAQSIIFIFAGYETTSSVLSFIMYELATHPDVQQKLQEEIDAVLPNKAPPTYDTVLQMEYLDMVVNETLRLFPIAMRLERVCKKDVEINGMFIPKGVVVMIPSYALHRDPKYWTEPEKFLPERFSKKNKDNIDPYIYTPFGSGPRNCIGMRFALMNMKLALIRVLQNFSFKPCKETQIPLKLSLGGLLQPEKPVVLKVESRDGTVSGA
# Voltage-gated inwardly rectifying potassium channel KCNH2 (Homo sapiens), sequence (Q12809 whole entry, looked up): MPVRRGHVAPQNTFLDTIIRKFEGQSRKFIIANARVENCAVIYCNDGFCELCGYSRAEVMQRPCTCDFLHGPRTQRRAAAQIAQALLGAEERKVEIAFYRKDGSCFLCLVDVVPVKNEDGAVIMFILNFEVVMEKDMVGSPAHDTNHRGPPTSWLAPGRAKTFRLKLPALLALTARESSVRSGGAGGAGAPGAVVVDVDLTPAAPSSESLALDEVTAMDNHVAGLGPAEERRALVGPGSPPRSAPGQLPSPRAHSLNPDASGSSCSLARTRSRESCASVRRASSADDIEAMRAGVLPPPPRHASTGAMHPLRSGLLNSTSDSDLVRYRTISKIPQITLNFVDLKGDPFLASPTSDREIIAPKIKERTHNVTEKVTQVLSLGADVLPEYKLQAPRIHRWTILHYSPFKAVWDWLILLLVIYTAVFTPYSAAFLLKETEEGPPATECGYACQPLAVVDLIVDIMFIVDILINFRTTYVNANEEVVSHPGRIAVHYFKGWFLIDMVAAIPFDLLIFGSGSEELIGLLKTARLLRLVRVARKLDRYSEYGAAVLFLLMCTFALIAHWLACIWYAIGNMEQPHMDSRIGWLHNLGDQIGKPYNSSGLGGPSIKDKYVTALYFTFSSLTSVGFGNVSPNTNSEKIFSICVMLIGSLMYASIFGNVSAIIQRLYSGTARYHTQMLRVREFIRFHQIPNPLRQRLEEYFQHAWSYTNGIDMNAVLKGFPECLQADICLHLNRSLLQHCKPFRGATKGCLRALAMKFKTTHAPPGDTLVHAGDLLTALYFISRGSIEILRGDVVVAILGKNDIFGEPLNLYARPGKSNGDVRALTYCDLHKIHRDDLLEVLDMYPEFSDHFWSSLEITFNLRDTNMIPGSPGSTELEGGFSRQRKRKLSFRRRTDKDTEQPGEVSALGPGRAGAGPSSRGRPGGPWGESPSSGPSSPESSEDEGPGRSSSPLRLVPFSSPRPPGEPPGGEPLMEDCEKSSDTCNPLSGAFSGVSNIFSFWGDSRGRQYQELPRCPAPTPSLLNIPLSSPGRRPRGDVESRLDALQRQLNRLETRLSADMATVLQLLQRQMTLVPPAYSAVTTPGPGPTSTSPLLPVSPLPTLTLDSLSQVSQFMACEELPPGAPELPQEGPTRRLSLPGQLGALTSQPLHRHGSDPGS
Compound,outcome [1],outcome [2],outcome [3],outcome [4],outcome [5],outcome [6],Potency [7],Potency [8],Potency [9],Potency [10],Potency [11],Potency [12],Potency [13],Potency [14],outcome [15],Potency [16],outcome [17],outcome [18]
N#Cc1cc(NC(=O)C(=O)O)c(Cl)c(NC(=O)C(=O)O)c1,inactive,inactive,inactive,inactive,inactive,inactive,inactive,inactive,inactive,inactive,inactive,inactive,,,,,,
Cc1ccc(N)nc1,inactive,inactive,inactive,,inactive,inactive,inactive,,inactive,,inactive,inactive,inactive,inactive,,,,
Cc1ccccc1C#N,inactive,,inactive,inactive,inactive,inactive,inactive,inactive,inactive,inactive,inactive,inactive,inactive,inactive,inactive,inactive,,
Cc1cc2c(cc1CC(=O)c1sccc1S(=O)(=O)Nc1onc(C)c1Cl)OCO2,inactive,inactive,inactive,,inactive,inactive,,2.45 µM (active),8.71 µM (active),3.23 µM (active),inactive,,inactive,,,,,
COc1ccc2cc(CCC(C)=O)ccc2c1,inactive,inactive,inactive,inactive,inactive,inactive,10.6 µM (active),inactive,11 µM (active),,inactive,inactive,inactive,,,,inactive,
CCCCC(CC)COC(=O)CC#N (stereo unspecified),inactive,inactive,inactive,inactive,inactive,inactive,2.73 µM (active),,39.9 µM (active),35.6 µM (active),inactive,39.9 µM (active),inactive,,,,,
O=C1CCCc2c(O)cccc21,inactive,inactive,inactive,inactive,inactive,inactive,inactive,inactive,,34.7 µM (active),inactive,inactive,inactive,inactive,,,,
CCCC(C)C(O)CC (stereo unspecified),inactive,inactive,inactive,inactive,inactive,inactive,inactive,inactive,inactive,inactive,inactive,inactive,,inactive,,,,
CCCCCCCCC1CO1 (stereo unspecified),inactive,inactive,inactive,inactive,inactive,inactive,55.7 µM (active),inactive,inactive,inactive,inactive,inactive,inactive,inactive,,,,
COCc1nnc(-c2ccc[n+]([O-])c2)n1-c1c(Cl)c(Cl)cc2[nH]c(=O)c(=O)[nH]c12,inactive,inactive,inactive,,inactive,inactive,inactive,inactive,,,inactive,6.33 µM (active),inactive,inactive,,,,
CCOC(=O)COc1ccc2c(C)c(CCN(CC)CC)c(=O)oc2c1Cl,inactive,,inactive,inactive,inactive,inactive,inactive,,,inactive,,inactive,inactive,,inactive,inactive,inactive,inactive
CC(CC(=O)Cl)CC(C)(C)C (stereo unspecified),inactive,inactive,inactive,inactive,inactive,inactive,inactive,inactive,80.2 µM (active),,inactive,inactive,inactive,,,,,
Nc1nc(Cl)cc(Cl)n1,inactive,,inactive,inactive,inactive,inactive,inactive,inactive,inactive,,inactive,inactive,,inactive,inactive,inactive,,
CC(C)(C)OC=O,inactive,,inactive,,inactive,inactive,inactive,inactive,inactive,,inactive,inactive,inactive,inactive,,,,
O=c1[nH]c(=O)c2cn[nH]c2[nH]1,inactive,,,,inactive,inactive,,inactive,inactive,inactive,inactive,inactive,inactive,inactive,,inactive,,
CCOC(=O)CC,inactive,,inactive,inactive,inactive,inactive,inactive,inactive,inactive,inactive,inactive,inactive,inactive,,,,,
CC(=O)OC/C=C(/C)CCC=C(C)C,inactive,,inactive,inactive,inactive,inactive,inactive,,inactive,inactive,inactive,inactive,inactive,inactive,,,,
Cc1cc(C)c(N)c(Cl)c1,inactive,,inactive,inactive,inactive,inactive,inactive,inactive,,2.83 µM (active),inactive,inactive,,,inactive,inactive,,
O=S(=O)(O)c1ccc(Cl)cc1,inactive,,inactive,inactive,inactive,inactive,inactive,,55.3 µM (active),inactive,inactive,inactive,inactive,,,inactive,,
CC(C)C(=O)Nc1cccc(C2CN3CCSC3=N2)c1 (stereo unspecified),inactive,,inactive,inactive,inactive,inactive,inactive,,inactive,inactive,inactive,,,,inactive,inactive,,
CC(=O)O[C@@H]1CC2C3CCc4cc(OC(=O)c5ccccc5)ccc4C3CCC2(C)[C@H]1OC(C)=O (stereo partly specified),inactive,,inactive,inactive,inactive,inactive,inactive,inactive,inactive,inactive,,inactive,inactive,,inactive,inactive,,
